Records with an inconclusive call do not appear. Active and inactive are the calls of the source. Unless noted, the call rests on the fitted dose curve; in most records, active means well fitted curve in the direction sought with a large enough effect in the repeat runs; inconclusive means weak or mixed curves; inactive means no such curve, though single readings can be large; an effect the other way counts as inactive or inconclusive.
Experiments:
[1] = A CellTox Green Cytotoxicity Assay to monitor cytotoxicity in HEK293 cells - 32 hour (AID 1224881); further: nearly all actives have a fitted effect of over 40% in size; further: potency means the concentration at half of the fitted maximal effect
How it was run: (§1)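 Dead-cell fluorescence measured kinetically: asymmetric cyanine dye, HEK293, 600 cells/well, 5 h settle, 23 nL cpd/DMSO, 37 C, reads 0–40 h every 8 h.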

[2] = A CellTox Green Cytotoxicity Assay to monitor cytotoxicity in HepG2 cells - 0 hour (AID 1224882); further: nearly all actives have a fitted effect of over 35% in size
How it was run: (§2)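 First, HepG2 cells (600/well) mixed with reagent were plated; second, after 5 h at 37 C they received compounds via pintool; third, fluorescence was measured at 0 h through 40 h at 8 h intervals.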

[3] = A CellTox Green Cytotoxicity Assay to monitor cytotoxicity in HepG2 cells - 32 hour (AID 1224883); further: nearly all actives have a fitted effect of over 50% in size
How it was run: as §2

[4] = A CellTox Green Cytotoxicity Assay to monitor cytotoxicity in HEK293 cells - 8 hour (AID 1224884); further: nearly all actives have a fitted effect of over 35% in size
How it was run: as §1

[5] = qHTS RealTime-Glo MT Cell Viability Assay in HEK293 cells - 24 hour (AID 1224886); further: top concentration of the series differs between compounds; nearly all actives have a fitted effect of over 50% in size
How it was run: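 Luminescence generated by NanoLuc from substrate produced by living HEK293 cells served as the viability signal. Each value reflects the reading at its stated time point during continuous 40 h compound exposure at 37 C.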

[6] = qHTS RealTime-Glo MT Cell Viability Assay in HEK293 cells - 8 hour (AID 1224887); further: top concentration of the series differs between compounds; nearly all actives have a fitted effect of over 50% in size
How it was run: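 600 HEK293 cells per well, dispensed already mixed with RealTime-Glo MT reagents. Compound dosing came 5 h later. The same wells were read for luminescence at 0, 8, 16, 24, 32 and 40 h of exposure at 37 C.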

[7] = A CellTox Green Cytotoxicity Assay to monitor cytotoxicity in HEK293 cells - 16 hour (AID 1224888); further: nearly all actives have a fitted effect of over 35% in size; further: potency means the concentration at half of the fitted maximal effect
How it was run: as §1

[8] = qHTS RealTime-Glo MT Cell Viability Assay in HepG2 cells - 0 hour (AID 1224889); further: nearly all actives have a fitted effect of over 50% in size
How it was run: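 Tox21 10K library screened in qHTS format on HepG2 cells carrying RealTime-Glo reagents. Compounds were added after a 5 h preincubation, and the luminescent signal from continuous culture was measured repeatedly during 40 h treatment.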

[9] = A CellTox Green Cytotoxicity Assay to monitor cytotoxicity in HepG2 cells - 8 hour (AID 1224890); further: nearly all actives have a fitted effect of over 45% in size
How it was run: as §2

[10] = qHTS assay to identify small molecule antagonists of the estrogen receptor alpha (ER-alpha) signaling pathway using the BG1 cell line in the presence of 0.1 nM 17-beta-estradiol - cell viability counter screen (AID 1259241); further: nearly all actives have a fitted effect of over 40% in size
How it was run: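 Following 5 days in phenol red-free medium with charcoal-stripped serum, VM7Luc4E2 cells received test compounds alongside 0.1 nM 17beta-estradiol (final) at 37C for 22 hr. Live cells were then quantified via protease-substrate fluorescence.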

[11] = biological target: Estrogen receptor (Homo sapiens) (UniProt P03372); assay: qHTS assay to identify small molecule antagonists of the estrogen receptor alpha (ER-alpha) signaling pathway using the BG1 cell line in the presence of 0.1 nM 17-beta-estradiol (AID 1259244); further: nearly all actives have a fitted effect of over 50% in size
Sequence of Estrogen receptor (Homo sapiens) (P03372 whole entry, looked up): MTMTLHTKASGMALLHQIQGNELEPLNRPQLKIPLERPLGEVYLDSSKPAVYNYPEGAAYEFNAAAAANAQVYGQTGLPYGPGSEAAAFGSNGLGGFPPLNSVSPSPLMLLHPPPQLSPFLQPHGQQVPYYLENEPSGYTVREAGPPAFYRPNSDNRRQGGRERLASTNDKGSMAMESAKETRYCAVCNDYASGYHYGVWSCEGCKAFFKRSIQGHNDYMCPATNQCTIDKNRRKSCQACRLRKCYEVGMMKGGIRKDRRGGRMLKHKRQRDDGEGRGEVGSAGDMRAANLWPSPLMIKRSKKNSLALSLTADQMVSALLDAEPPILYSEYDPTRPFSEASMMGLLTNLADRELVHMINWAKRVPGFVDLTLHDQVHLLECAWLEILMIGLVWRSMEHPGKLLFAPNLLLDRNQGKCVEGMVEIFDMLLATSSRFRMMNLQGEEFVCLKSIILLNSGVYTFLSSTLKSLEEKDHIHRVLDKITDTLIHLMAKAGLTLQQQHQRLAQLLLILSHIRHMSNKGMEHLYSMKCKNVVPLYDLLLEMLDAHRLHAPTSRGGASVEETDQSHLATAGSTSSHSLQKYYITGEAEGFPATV
How it was run: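 Reporter is a stably transfected luciferase under four estrogen responsive elements in VM7Luc4E2 cells expressing native full-length ER-alpha; inhibition of 0.1 nM (final) 17beta-estradiol-driven signal over 22 h is read by luminescence.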

[12] = qHTS assay to identify small molecule HDAC inhibitors (AID 1259364);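 further: wild-type HCT-116 cells with endogenous class I/II HDAC activity; top concentration of the series differs between compounds; nearly all actives have a fitted effect of over 45% in size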
How it was run: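 Quantitative high-throughput format: overnight-seeded HCT-116 cells got compounds for 2 hr at 37C; HDAC-Glo I/II reagent added, 30 min RT, luminescence measured.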

[13] = qHTS assay to identify small molecule HDAC inhibitors - cell viability counter screen (AID 1259365)
How it was run: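 HCT-116 wild-type, overnight attachment; 2hr drug exposure, 37C; CellTiter-Glo luminescent ATP readout after 30min RT.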

[14] = qHTS assay to identify small molecule agonists of the sonic hedgehog signaling (Shh) pathway - cell viability counter screen (AID 1259366); further: nearly all actives have a fitted effect of over 50% in size
How it was run: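 Compounds in DMSO were pin-transferred onto 3T3 Gli1-Luc cells that had settled 4hr; plates then stood 24hr at 37C and 5% CO2. One hour before the end, CellTiter-Fluor was added and fluorescence recorded.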

[15] = qHTS assay to identify small molecule agonists of the sonic hedgehog signaling (Shh) pathway (AID 1259368; calls by dose curve;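 further: NIH/3T3-derived 3T3Gli1-Luc cells carrying a stable Gli1-driven firefly luciferase reporter; series mostly up to about 92 µM; nearly all actives have a fitted effect of over 15% in size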)
How it was run: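 Quantitative high-throughput format using a Gli1-driven firefly luciferase reporter line derived from NIH/3T3 cells. After a 24 hr compound treatment at 37 C and 5% CO2, luminescence reported Gli1 response element activity.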

[16] = qHTS assay to identify small molecule antagonists of the androgen receptor (AR) signaling pathway using the MDA cell line in the presence of 0.5 nM R1881 - cell viability counter screen (AID 1259242); further: nearly all actives have a fitted effect of over 45% in size
How it was run: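 qHTS format. MDA-kb2 (MMTV-luc, AR/GR responsive) + cpd + 0.5 nM R1881 final, 16 hr 37C/0% CO2 → CellTiter-Fluor 30 min → fluorescence intensity.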

[17] = biological target: Androgen receptor (Homo sapiens) (UniProt P10275); assay: qHTS assay to identify small molecule antagonists of the androgen receptor (AR) signaling pathway using the MDA cell line in the presence of 0.5 nM R1881 (AID 1259243); further: nearly all actives have a fitted effect of over 50% in size
Sequence of Androgen receptor (Homo sapiens) (P10275 whole entry, looked up): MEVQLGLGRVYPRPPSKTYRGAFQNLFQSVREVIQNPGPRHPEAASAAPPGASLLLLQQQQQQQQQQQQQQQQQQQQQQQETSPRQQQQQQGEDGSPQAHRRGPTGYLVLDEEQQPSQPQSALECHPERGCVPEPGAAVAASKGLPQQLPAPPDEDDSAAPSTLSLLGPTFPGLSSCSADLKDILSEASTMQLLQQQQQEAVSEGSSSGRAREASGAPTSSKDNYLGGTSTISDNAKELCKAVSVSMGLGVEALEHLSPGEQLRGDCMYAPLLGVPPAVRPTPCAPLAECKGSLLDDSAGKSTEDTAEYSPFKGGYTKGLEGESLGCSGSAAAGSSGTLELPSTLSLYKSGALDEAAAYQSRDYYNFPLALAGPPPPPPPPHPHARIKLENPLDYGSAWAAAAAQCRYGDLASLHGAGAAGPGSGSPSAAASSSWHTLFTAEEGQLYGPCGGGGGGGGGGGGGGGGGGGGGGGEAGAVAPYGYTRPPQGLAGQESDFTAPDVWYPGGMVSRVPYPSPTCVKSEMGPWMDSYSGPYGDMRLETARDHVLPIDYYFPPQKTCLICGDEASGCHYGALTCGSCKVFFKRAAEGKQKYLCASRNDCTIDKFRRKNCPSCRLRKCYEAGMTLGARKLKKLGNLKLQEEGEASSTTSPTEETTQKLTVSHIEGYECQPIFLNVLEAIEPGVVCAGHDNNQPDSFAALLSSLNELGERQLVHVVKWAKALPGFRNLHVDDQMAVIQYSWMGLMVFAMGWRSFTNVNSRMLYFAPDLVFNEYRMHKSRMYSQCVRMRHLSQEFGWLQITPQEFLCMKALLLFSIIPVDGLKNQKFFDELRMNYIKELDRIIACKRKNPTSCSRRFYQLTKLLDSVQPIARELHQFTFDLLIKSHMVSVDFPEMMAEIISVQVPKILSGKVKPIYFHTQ
How it was run: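 Antagonist mode quantitative HTS in MDA-kb2 MMTV-luciferase cells, agonist R1881 at 0.5 nM final, 16 hr exposure at 37C and 0% CO2, luminescent detection.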

[18] = qHTS assay to identify small molecule antagonists of the sonic hedgehog signaling (Shh) pathway - cell viability counter screen (AID 1259367); further: nearly all actives have a fitted effect of over 55% in size
How it was run: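 Fluorescence read-out (CellTiter-Fluor, 1 hr at 37C) taken after 23 hr compound treatment of 3T3 Gli1-Luc cells stimulated with conditioned medium. Cells were seeded at 2,000 per well and pre-incubated 4 hr.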
On the % scale 0 is the no-effect control and ±100 the full control effect.

O=[N+]([O-])c1cc(Cl)c(Cl)c(Cl)c1
inactive: outcome [2] | Potency [3] | Potency [4] | Potency [5] | Potency [6] | Potency [8] | Potency [9] | outcome [10] | Potency [11] | Potency [12] | outcome [13] | Potency [14] | outcome [15]
active: Potency [1] 21.7 µM | Potency [7] 21.7 µM

CC1=C(C(=O)O)N2C(=O)[C@@H](N)[C@H]2SC1
inactive: cytotoxicity increase [1] -10.4% [at 15.8 µM] | cytotoxicity [2] -6.07% [at 15.8 µM] | cytotoxicity increase [3] -8.31% [at 15.8 µM] | cytotoxicity increase [4] -10.6% [at 15.8 µM] | activity change, negative = cytotoxicity [5] -0.764% [at 15.8 µM] | activity change, negative = cytotoxicity [6] -0.746% [at 15.8 µM] | activity change [7] -1.57% [at 15.8 µM, hits give high values] | activity change, negative = cytotoxicity [8] -0.386% [at 15.8 µM] | activity change, negative = cytotoxicity [10] 0.956% [at 19 µM] | viability change, negative = cytotoxic [16] 2.31% [at 19 µM] | activity, negative = inhibition [17] 15.5% [at 19 µM] | activity change, negative = inhibition [11] 0.965% [at 19 µM] | activity change, negative = inhibition [12] 5.61% [at 19 µM] | activity change, negative = cytotoxicity [13] 3.22% [at 19 µM] | viability change, negative = cytotoxic [14] -3.69% [at 19 µM] | viability change, negative = cytotoxic [18] 2.83% [at 19 µM]

CCOC(=O)CP(=O)(OCC)OCC
inactive: Potency [1] | outcome [2] | Potency [3] | Potency [4] | Potency [5] | Potency [6] | Potency [8] | Potency [9] | outcome [10] | outcome [16] | Potency [11] | Potency [12] | outcome [13] | Potency [14] | Potency [18] | outcome [15]

OCCBr
inactive: Potency [1] | outcome [2] | Potency [3] | Potency [4] | Potency [5] | Potency [6] | Potency [7] | Potency [8] | Potency [9] | outcome [10] | outcome [16] | Potency [11] | Potency [12] | outcome [13] | Potency [18]

Source: PubChem BioAssay (Tox21)
